From PubChem
Rows were chosen to be rich in hits. Some 21% of all compounds tested hit in one or more screens of this group.
NS1 function inh = qHTS Assay for Inhibitors of Influenza NS1 Protein Function. AID 2326, 2010. actives 0.4% (n = 270,000). Potency, µM (top dose mostly 46.1 µM); also: actives are rising curves; nearly all actives have a fitted effect of over 50% in size
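In this qHTS, NS1 from influenza A is expressed in budding yeast, where it slows growth. Cells are switched from glucose to 2% galactose medium (pH 6.0, -URA), treated with compound, and growth recovery is read at OD600.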
Pf growth 96h = Primary qHTS for delayed death inhibitors of the malarial parasite plastid, 96 hour incubation | P. falciparum luciferase reporter growth, 96 h | actives 6.9% (n = 320,000) | Potency, µM (series often up to 28.7 µM), actives largely listed as inhibitors; active = well fitted inhibition curve with a large enough effect; inconclusive = small, poorly fitted or top-dose-only effect, or another doubt; inactive = no such curve, though single readings can be large or run the other way
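Erythrocytes infected with luciferase-expressing P. falciparum were dispensed at 2% hematocrit and 0.05% parasitemia (final), then incubated with compounds 96 hours at 37 C in 5% CO2. Luminescence after detection reagent addition reported growth.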
Shiga toxin inh = A qHTS for Small Molecule Inhibitors of Shiga Toxin. inhibition, % at 38.7 µM. Vero cells, Shiga toxin protein synthesis inhibition reporter. actives 9.2% (n = 290,000). AID 2315, 2010; in the data active = inhibition mostly above about 28%, no sharp cut-off; inactive = mostly below about 43%
CHX counter = Cycloheximide Counterscreen for Small Molecule Inhibitors of Shiga Toxin | cell reporter, cycloheximide protein synthesis inhibition counterscreen | max response, % | actives 12% (n = 300,000); in the data active = max response mostly above about 13%, no sharp cut-off; inactive = mostly below about 14%; also: read at 38.3 µM for the half of the compounds with a filed dose
SARS PLpro yeast = qHTS of Yeast-based Assay for SARS-CoV PLP | S. cerevisiae expressing SARS-CoV PLpro, growth rescue | Potency, µM (series often up to 32.9 µM), hits mostly activators | actives 0.19% (n = 330,000) | AID 485353, 2010; also: nearly all actives have a fitted effect of over 55% in size
Pf growth 48h = Primary qHTS for delayed death inhibitors of the malarial parasite plastid, 48 hour incubation; AID 504832, 2011; actives 5.9% (n = 310,000); Potency, µM (highest dose often 28.7 µM), most hits filed as inhibitors; P. falciparum luciferase growth in erythrocytes, 48 h; active = well fitted inhibition curve with a large enough effect; inconclusive = small, poorly fitted or top-dose-only effect, or another doubt; inactive = no such curve, though single readings can be large or run the other way
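Growth was read as firefly luciferase luminescence after a 48 h, 37 C, 5% CO2 exposure of compounds to reporter-bearing P. falciparum cultures (0.1% parasitemia, 2% hematocrit final) in Albumax-supplemented RPMI 1640.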
Of the large screens only hits and unclear results are named; the others gave an inactive call. Unless noted, calls follow the shape of the full dose curve.

COc1cccc(C2C(C(C)=O)=C(C)Nc3ncnn32)c1 (stereo not given)	none
CCC(=O)Oc1ccc(C(=O)Nc2c[nH]c(=O)[nH]c2=O)cc1	none
Cc1ccc(-n2c(=O)c3ccccc3n(CC(=O)C(C)(C)C)c2=O)cc1	Pf growth 96h inconclusive (no result: NS1 function inh)
COC(=O)C(CCSC)NC(=O)c1cc2c(n(-c3ccccc3)c1=O)CCCC2=O (stereo not given)	CHX counter 16.3
Cc1nc(NC2=NCN(CCc3ccccc3)CN2)nc2ccccc12	Pf growth 48h inconclusive (no result: Pf growth 96h)
[O-]/C(=C(\C(=S)Nc1cccc2ccccc12)[n+]1ccccc1)c1ccc2c(c1)OCCO2	Pf growth 96h 5.9µM, CHX counter 22 (no result: Pf growth 48h)
Cc1nc2ccccc2nc1OCC(=O)Nc1cc(C(F)(F)F)ccc1N1CCOCC1	Pf growth 48h 12µM
COc1cc(S(=O)(=O)N(C)C2CCCCC2)c(C)cc1C	none
O=C(/C=C/c1cccc([N+](=O)[O-])c1)NC1CC2CCC1C2 (stereo not given)	CHX counter 18.9
CCc1ccc(-c2cnc3ccccc3n2)cc1NC(=O)CNC(=O)c1ccccc1	Shiga toxin inh 105, CHX counter 37
Cc1ccc(CN2CCNC(=O)C2CC(=O)N(C)C2CCOCC2)cc1 (stereo not given)	Pf growth 96h inconclusive
Cn1c(N)c(C(=O)COc2ccc(C#N)cc2)c(=O)n(C)c1=O	none (no result: NS1 function inh)
CCc1ccc(N(C(=O)CCC(=O)Nc2cc(C)on2)C(C(=O)NC(C)(C)C)c2ccc(OC)cc2)cc1 (stereo not given)	Pf growth 48h 2.08µM
CC1CCN(S(=O)(=O)c2nnc(NC(=O)c3cccc(Cl)c3)s2)CC1	none
Cc1cc(=O)[nH]c(N/N=C/c2ccc(C)o2)n1	SARS PLpro yeast inconclusive
O=C(c1ccc2nccnc2c1)N1CCCC(N2CCN(c3ccc(F)cc3)CC2)C1 (stereo not given)	Pf growth 96h inconclusive
COC(=O)c1ccc(/C=N/Nc2nc(C)c(C)s2)cc1	Pf growth 96h inconclusive, Shiga toxin inh 97, CHX counter 63
CN(Cc1nc(-c2cccc(Cl)c2)no1)C1CCOCC1	Shiga toxin inh 84, CHX counter 35
O=C(NC1CC1)c1cc2c(F)cccc2s1	CHX counter 33
O=C(CCNS(=O)(=O)c1ccccc1)NNC(=O)C1COc2ccccc2O1 (stereo not given)	none (no result: NS1 function inh, Shiga toxin inh, CHX counter)
O=C(Nc1ccc2c(c1)OCCO2)c1cc2sccc2n1Cc1ccc(F)cc1	Pf growth 96h 10.4µM, Shiga toxin inh 65.4, CHX counter 31.2, Pf growth 48h inconclusive
COc1ccc(OC)c(Nc2nc(-c3sc(C)nc3C)cs2)c1	Pf growth 48h 14.7µM
COC(=O)c1c(NC(=O)Cn2cnc([N+](=O)[O-])n2)sc2c1CCC(C)C2 (stereo not given)	Pf growth 96h inconclusive, Pf growth 48h inconclusive
CCOc1ccc(-n2nnnc2SCC(=O)Nc2cccc(O)c2)cc1	none
CC(C)CCSc1nc(N)c(C#N)cc1C#N	CHX counter 33.2, Pf growth 48h 11.7µM
O=C(Cn1cc(C(=O)C2CC2)c2ccccc21)NCc1ccccc1	Shiga toxin inh 53, CHX counter 34
Fc1ccc(-n2c(-c3ccc4c(c3)OCO4)n[nH]c2=S)cc1Cl	CHX counter 10.9
O=C1NN=C(c2ccc(Br)cc2)CC1c1ccc(Cl)cc1 (stereo not given)	none
COc1ccc(/C(C)=N/Nc2nc(C)c(C(C)=O)s2)cc1	Shiga toxin inh 65, CHX counter 12, Pf growth 48h inconclusive
Cc1cc(Nc2nc(Cl)c(Cl)cc2Cl)n(-c2ccccc2)n1	none
CCOc1ccc(-c2nnn(CC#N)n2)cc1OC	Pf growth 96h inconclusive
CC(OC(=O)c1cc2c(s1)CCCCC2)C(=O)NC(N)=O (stereo not given)	CHX counter 23
O=C(CCC1CCCC1)NNC(=O)c1ccc(F)cc1	none (no result: NS1 function inh, Shiga toxin inh, CHX counter)
Cc1ccc(C)c(N2CCN(C(=O)c3cc4sccc4n3C)CC2)c1	Pf growth 48h inconclusive
O=C(OCc1cnc(Cl)s1)c1c(F)cccc1F	none
Cc1ccc(C(=O)NCCc2ccccc2)cc1S(=O)(=O)N1CCOCC1	Pf growth 96h inconclusive (no result: NS1 function inh, Shiga toxin inh, CHX counter)
